# Experimental data published in PubChem BioAssay (EPA / NIEHS).
# Activity calls are given as the source filed them. How the source made its calls: active means hit-call score of the fitted dose curve at least 0.9, where 1 is the maximum; inactive means score below 0.9.
# Legend:
# Conditions in all cases: mRNA level, 48 h; actives raise or lower the signal
# [1] = read-out: Peroxisomal acyl-coenzyme A oxidase 1 (ACOX1) gene, ACOX1 (gene 51); test: LTEA_HepaRG_ACOX1: Life Technologies and Expression Analysis (LTEA) Assay for Peroxisomal acyl-coenzyme A oxidase 1 (ACOX1) gene using HepaRG (AID 2283467)
# How it was run: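 Differentiated human HepaRG cells were exposed in duplicate for 48 h in serum-free induction medium to eight half-log concentrations up to 100 uM in 0.5% DMSO. ACOX1 mRNA was then quantified by TaqMan qRT-PCR, normalized to ACTB, GAPDH and POLR2A.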
# [2] = read-out: Alkaline Phosphatase, Placental (ALPP) gene, ALPP (gene 250); test: LTEA_HepaRG_ALPP: Life Technologies and Expression Analysis (LTEA) Assay for Alkaline Phosphatase, Placental (ALPP) gene using HepaRG (AID 2283468)
# How it was run: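 HepaRG cells plated 48 h, then exposed in duplicate for 48 h in serum-free induction medium to 8-point half-log series from 100 uM in 0.5% DMSO. ALPP mRNA by TaqMan qRT-PCR, normalized to ACTB/GAPDH/POLR2A; bidirectional fit versus DMSO.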
# [3] = read-out: Bcl-2 (BAD) gene, BAD (gene 572); test: LTEA_HepaRG_BAD: Life Technologies and Expression Analysis (LTEA) Assay for Bcl-2 (BAD) gene using HepaRG (AID 2283469)
# How it was run: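 Differentiated human HepaRG cells in serum-free induction medium were exposed in duplicate for 48 h to eight concentrations (top 100 uM, half-log steps, 0.5% DMSO). BAD mRNA was quantified by qRT-PCR normalised to ACTB, GAPDH and POLR2A, with bidirectional fitting versus DMSO.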
# [4] = read-out: Bcl-2 (BAX) gene, BAX (gene 581); test: LTEA_HepaRG_BAX: Life Technologies and Expression Analysis (LTEA) Assay for Bcl-2 (BAX) gene using HepaRG (AID 2283470)
# How it was run: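 Differentiated HepaRG cells exposed 48 h in serum-free induction medium, eight half-log concentrations from 100 uM, in duplicate, 0.5% DMSO vehicle. BAX mRNA by TaqMan qRT-PCR, normalised to ACTB, GAPDH and POLR2A.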
# [5] = read-out: adenosine kinase (ADK) gene, ADK (gene 132); test: LTEA_HepaRG_ADK: Life Technologies and Expression Analysis (LTEA) Assay for adenosine kinase (ADK) gene using HepaRG (AID 2283471)
# How it was run: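 Following 48 h exposure of HepaRG cells in 0.5% DMSO (top concentration 100 uM, duplicate wells), ADK mRNA induction or suppression was measured by qRT-PCR, normalised to ACTB/GAPDH/POLR2A, and fitted bidirectionally relative to vehicle.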
# [6] = read-out: Alpha-fetoprotein (AFP) gene, AFP (gene 174); test: LTEA_HepaRG_AFP: Life Technologies and Expression Analysis (LTEA) Assay for Alpha-fetoprotein (AFP) gene using HepaRG (AID 2283472)
# How it was run: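 Differentiated human HepaRG cells exposed 48 h in serum-free induction medium, 8-point half-log series from 100 uM in 0.5% DMSO, duplicate. AFP mRNA by qRT-PCR, normalized to ACTB, GAPDH, POLR2A; bidirectional fit vs DMSO.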
# BCL2L11 (gene 10018) = test: LTEA_HepaRG_BCL2L11: Life Technologies and Expression Analysis (LTEA) Assay for Bcl-2 (BCL2L11) gene using HepaRG (AID 2283473)
# How it was run: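 Differentiated human HepaRG cells were exposed 48 h in serum-free induction medium to eight half-log concentrations up to 100 uM in 0.5% DMSO, in duplicate. BCL2L11 mRNA was quantified by TaqMan qRT-PCR, normalized to ACTB, GAPDH and POLR2A; induction or repression fitted versus DMSO.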
# [7] = read-out: Apoptosis regulator Bcl-2 (Homo sapiens) (UniProt P10415); test: LTEA_HepaRG_BCL2: Life Technologies and Expression Analysis (LTEA) Assay for Bcl-2 gene using HepaRG (AID 2283475)
# How it was run: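 Differentiated human HepaRG cells in serum-free induction medium exposed 48 h, in duplicate, to 8-point half-log series from 100 uM in 0.5% DMSO. BCL2 mRNA by qRT-PCR (TaqMan/Fluidigm), normalized to ACTB, GAPDH, POLR2A; bidirectional fit against DMSO.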
# [8] = read-out: Bcl-2 (BID) gene, BID (gene 637); test: LTEA_HepaRG_BID: Life Technologies and Expression Analysis (LTEA) Assay for Bcl-2 (BID) gene using HepaRG (AID 2283476)
# How it was run: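 Gene expression by qRT-PCR in HepaRG cells after 48 h exposure, duplicate wells, eight half-log concentrations topping at 100 uM in 0.5% DMSO. Normalized to ACTB, GAPDH, POLR2A; bidirectional fitting relative to DMSO.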
# Caspase-3 (Homo sapiens) = Caspase-3 (Homo sapiens) (UniProt P42574); test: LTEA_HepaRG_CASP3: Life Technologies and Expression Analysis (LTEA) Assay for cysteine-aspartic acid protease (CASP3) using HepaRG (AID 2283477)
# Chain of Caspase-3 (Homo sapiens) (P42574 whole entry, looked up): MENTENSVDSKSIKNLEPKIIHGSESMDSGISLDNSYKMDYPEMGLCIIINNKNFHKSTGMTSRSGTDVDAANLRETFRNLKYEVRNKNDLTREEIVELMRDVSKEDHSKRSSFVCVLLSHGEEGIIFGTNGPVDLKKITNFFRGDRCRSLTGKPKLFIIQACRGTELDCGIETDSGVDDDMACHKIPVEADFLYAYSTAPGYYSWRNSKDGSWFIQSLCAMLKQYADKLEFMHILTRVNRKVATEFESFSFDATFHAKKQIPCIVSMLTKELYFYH
# How it was run: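 Differentiated HepaRG cells, plated 48 h, were treated in duplicate in serum-free induction medium for 48 h with eight half-log concentrations up to 100 uM in 0.5% DMSO. CASP3 mRNA measured by qRT-PCR, normalized to ACTB, GAPDH, POLR2A.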
# [9] = read-out: Cytochrome P450 (CYP24A1), CYP24A1 (gene 1591); test: LTEA_HepaRG_CYP24A1: Life Technologies and Expression Analysis (LTEA) Assay for Cytochrome P450 (CYP24A1) using HepaRG (AID 2283478)
# How it was run: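 HepaRG cells plated 48 h, then exposed in duplicate in serum-free induction medium for 48 h to 8-point half-log series from 100 uM in 0.5% DMSO. CYP24A1 mRNA by Fluidigm qRT-PCR, normalized to ACTB, GAPDH, POLR2A; bidirectional fit versus DMSO.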
# [10] = read-out: Cytochrome P450 (CYP1A2), CYP1A2 (gene 1544); test: LTEA_HepaRG_CYP1A2: Life Technologies and Expression Analysis (LTEA) Assay for Cytochrome P450 (CYP1A2) using HepaRG (AID 2283479)
# How it was run: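 Differentiated human HepaRG cells in serum-free induction medium exposed 48 hours in duplicate to 8 half-log concentrations from 100 uM, 0.5% DMSO. CYP1A2 mRNA quantified by qRT-PCR, normalized to ACTB, GAPDH and POLR2A; bidirectional fitting versus DMSO.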
# [11] = read-out: cysteine-aspartic acid protease (CASP8), CASP8 (gene 841); test: LTEA_HepaRG_CASP8: Life Technologies and Expression Analysis (LTEA) Assay for cysteine-aspartic acid protease (CASP8) using HepaRG (AID 2283480)
# How it was run: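 Differentiated human HepaRG cells, plated 48 h then switched to serum-free induction medium, were exposed in duplicate for 48 h to 8 half-log concentrations up to 100 uM in 0.5% DMSO. CASP8 mRNA was quantified by qRT-PCR, normalized to ACTB/GAPDH/POLR2A.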
# [12] = read-out: Cytochrome P450 (CYP2B6), CYP2B6 (gene 1555); test: LTEA_HepaRG_CYP2B6: Life Technologies and Expression Analysis (LTEA) Assay for Cytochrome P450 (CYP2B6) using HepaRG (AID 2283481)
# How it was run: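 Differentiated human HepaRG cells in serum-free induction medium, dosed in duplicate for 48 h over 8 half-log concentrations topping at 100 uM (0.5% DMSO). CYP2B6 mRNA measured by TaqMan qRT-PCR, normalized to ACTB, GAPDH, POLR2A; bidirectional fit versus DMSO.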
# CYP2C8 (gene 1558) = test: LTEA_HepaRG_CYP2C8: Life Technologies and Expression Analysis (LTEA) Assay for CYP2C8 using HepaRG (AID 2283483)
# How it was run: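 Differentiated human HepaRG cells were exposed for 48 h in serum-free induction medium to eight half-log concentrations up to 100 uM in 0.5% DMSO, in duplicate. CYP2C8 mRNA was measured by TaqMan qRT-PCR, normalized to ACTB, GAPDH and POLR2A, and fitted bidirectionally against DMSO.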
# CYP2C9 (gene 1559) = test: LTEA_HepaRG_CYP2C9: Life Technologies and Expression Analysis (LTEA) Assay for CYP2C9 using HepaRG (AID 2283484)
# How it was run: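 Differentiated human HepaRG cells were exposed 48 h in serum-free induction medium to eight half-log concentrations up to 100 uM in 0.5% DMSO. CYP2C9 mRNA was measured by qRT-PCR, normalized to ACTB, GAPDH and POLR2A, and fitted bidirectionally against DMSO.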
# CYP2E1 (gene 1571) = test: LTEA_HepaRG_CYP2E1: Life Technologies and Expression Analysis (LTEA) Assay for CYP2E1 using HepaRG (AID 2283485)
# How it was run: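 HepaRG cells, plated 48 h, then exposed 48 h in serum-free induction medium to eight half-log concentrations from 100 uM in 0.5% DMSO, duplicate. CYP2E1 mRNA by qRT-PCR, normalized to ACTB/GAPDH/POLR2A; bidirectional fit versus DMSO.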
# CYP4A11 (gene 1579) = test: LTEA_HepaRG_CYP4A11: Life Technologies and Expression Analysis (LTEA) Assay for CYP4A11 using HepaRG (AID 2283486)
# How it was run: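 Differentiated HepaRG cells, 48 h after plating, exposed in duplicate for 48 h to 8 half-log concentrations up to 100 uM in 0.5% DMSO in serum-free induction medium. CYP4A11 mRNA measured by TaqMan qRT-PCR, normalized to ACTB, GAPDH and POLR2A.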
# Chain of Apoptosis regulator Bcl-2 (Homo sapiens) (P10415 whole entry, looked up): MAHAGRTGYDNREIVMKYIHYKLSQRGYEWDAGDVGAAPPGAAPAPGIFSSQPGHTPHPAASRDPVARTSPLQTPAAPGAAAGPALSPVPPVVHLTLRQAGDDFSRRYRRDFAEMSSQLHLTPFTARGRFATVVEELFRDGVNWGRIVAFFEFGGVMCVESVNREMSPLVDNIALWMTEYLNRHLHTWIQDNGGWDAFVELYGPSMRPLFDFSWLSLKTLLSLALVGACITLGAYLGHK
smiles,measurement,setting,value
Oc1ccc(C(c2ccc(O)cc2)(C(F)(F)F)C(F)(F)F)cc1,AC50,[1],83.8 µM (active)
same,AC50,[2],83 µM (active)
same,outcome,[3],inactive
same,outcome,[4],inactive
same,AC50,[5],81.6 µM (active)
same,outcome,[6],inactive
same,AC50,BCL2L11 (gene 10018),78.9 µM (active)
same,outcome,[7],inactive
same,outcome,[8],inactive
same,outcome,Caspase-3 (Homo sapiens),inactive
same,outcome,[9],inactive
same,outcome,[10],inactive
same,outcome,[11],inactive
same,AC50,[12],92 µM (active)
same,outcome,CYP2C8 (gene 1558),inactive
same,outcome,CYP2C9 (gene 1559),inactive
same,AC50,CYP2E1 (gene 1571),79.4 µM (active)
same,AC50,CYP4A11 (gene 1579),76.6 µM (active)
CN(C)c1nc(=O)n(C2CCCCC2)c(=O)n1C,outcome,[1],inactive
same,AC50,[2],12.5 µM (active)
same,outcome,[3],inactive
same,outcome,[4],inactive
same,outcome,[5],inactive
same,outcome,[6],inactive
same,outcome,BCL2L11 (gene 10018),inactive
same,outcome,[7],inactive
same,outcome,[8],inactive
same,outcome,Caspase-3 (Homo sapiens),inactive
same,outcome,[9],inactive
same,outcome,[10],inactive
same,outcome,[11],inactive
same,AC50,[12],33.6 µM (active)
same,outcome,CYP2C8 (gene 1558),inactive
same,outcome,CYP2C9 (gene 1559),inactive
same,outcome,CYP4A11 (gene 1579),inactive
CC1=C2C[C@H]3[C@@H](CC=C4C[C@@H](O)CC[C@@]43C)[C@@H]2CC[C@]12O[C@@H]1C[C@H](C)CN[C@H]1[C@H]2C,outcome,[1],inactive
same,outcome,[2],inactive
same,outcome,[3],inactive
same,outcome,[4],inactive
same,outcome,[5],inactive
same,outcome,[6],inactive
same,outcome,BCL2L11 (gene 10018),inactive
same,outcome,[7],inactive
same,outcome,[8],inactive
same,outcome,Caspase-3 (Homo sapiens),inactive
same,outcome,[9],inactive
same,outcome,[10],inactive
same,outcome,[11],inactive
same,outcome,[12],inactive
same,outcome,CYP2C8 (gene 1558),inactive
same,outcome,CYP2C9 (gene 1559),inactive
same,outcome,CYP2E1 (gene 1571),inactive
same,outcome,CYP4A11 (gene 1579),inactive
